Test results from PubChem BioAssay (NCI).
Compounds without any hit were thinned out: in the full panel of roughly 79,000, 15% have a hit. No stated cut-off is given here; in the data, active means growth inhibition above about 70%; inactive means the rest.

Key:
[1] = NCI Yeast Anticancer Drug Screen. Data for the rad50 strain (AID 155);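 further: 0% = growth of vehicle-only cultures of the same strain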; details: S. cerevisiae rad50 strain growth inhibition; at 50.0 µM; stronger effect = higher value
Method in brief: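 A DNA repair-deficient yeast mutant serves as the test organism; compound-induced growth inhibition is calculated against vehicle-treated cells.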

[2] = NCI Yeast Anticancer Drug Screen. Data for the mec2-1 strain (AID 157); details: S. cerevisiae mec2-1 strain, at 50.0 µM, stronger effect = higher value
Method in brief: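 mec2-1 yeast strain, carrying an alteration in DNA damage repair or cell cycle control, was exposed to compounds; growth inhibition was measured relative to vehicle-treated controls.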

[3] = NCI Yeast Anticancer Drug Screen. Data for the sgs1 mgt1 strain (AID 161);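 further: 0% = growth of cultures given vehicle only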; details: S. cerevisiae sgs1 mgt1 strain, at 50.0 µM, stronger effect = higher value
Method in brief: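 Compounds are added to genetically altered yeast, and growth is compared with cultures given vehicle alone to give percent inhibition.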

[4] = NCI Yeast Anticancer Drug Screen. Data for the cln2 rad14 strain (AID 165);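 further: 0% = growth equal to vehicle treated cultures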; details: S. cerevisiae cln2 rad14 strain, at 50.0 µM, stronger effect = higher value
Method in brief: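 Yeast carrying cln2 and rad14 alterations (cell cycle control and DNA damage repair) were exposed to compounds. Growth inhibition was measured against vehicle-treated controls.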

[5] = NCI Yeast Anticancer Drug Screen. Data for the bub3 strain (AID 167); details: S. cerevisiae bub3 mutant strain, at 50.0 µM, stronger effect = higher value
Method in brief: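 Inhibition values come from growth of compound-treated mutant yeast normalised to vehicle-treated controls.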

[6] = NCI Yeast Anticancer Drug Screen. Data for the mlh1 rad18 strain (AID 175); details: S. cerevisiae mlh1 rad18 strain growth inhibition; at 50.0 µM; stronger effect = higher value
Method in brief: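 Growth inhibition of the yeast strain was measured after compound exposure and expressed relative to vehicle-treated controls. The strain carries defined defects in DNA damage repair.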

Measured: growth inhibition

COc1c2ccoc2c(OC)c2oc(=O)ccc12
inactive: [1] 13.3% | [2] -23.6% | [3] 11.7% | [4] 17.2% | [5] -4% | [6] -2.45%

O=S(=O)(O)c1ccc(S)cc1
inactive: [1] 2.7% | [2] 1.55% | [3] 16.7% | [4] -6.5% | [5] -31% | [6] 1.6%

COC(=O)CCNC(=O)c1ccccc1
inactive: [1] 3.5% | [2] -1.6% | [3] -4.75% | [4] -5.75% | [5] 1.2% | [6] -3.25%

Cc1cc(Cc2cccc3ccccc23)nc2c1ccc1ccccc12
inactive: [1] 0.85% | [2] -11.2% | [3] 12.2% | [4] 11% | [5] -13.9% | [6] 17.6%

O=C(c1nc2ccccc2[nH]c1=O)C(O)c1ccccc1 (stereo unspecified)
inactive: [1] 6.9% | [2] -23.6% | [3] -3.1% | [4] 17.4% | [5] -12.8% | [6] -2.2%

CCCOc1ccc(C(=O)C(C(c2ccccc2)N2CCOCC2)N2CCOCC2)cc1 (stereo unspecified)
inactive: [1] -71.2% | [2] 22.5% | [3] 21% | [4] 36.7% | [5] 35.8% | [6] 54%

CCN1c2ccccc2CC(CCN(C)Cc2ccccc2)(C(N)=O)c2ccccc21 (stereo unspecified)
inactive: [1] 26.1% | [2] -1.15% | [3] -7.7% | [4] 7.45% | [5] 5.3% | [6] -6.05%

Cc1ccccc1CCCC(C(=O)O)C(=O)O
inactive: [1] -18.8% | [2] -7.75% | [3] 10.8% | [4] -2.8% | [5] -1.55% | [6] 1.75%

CC(=O)Oc1ccc(C2c3cc(OC(C)=O)c(OC(C)=O)cc3CC3C(=O)OCC32)cc1OC(C)=O (stereo unspecified)
inactive: [1] 2.45% | [2] -4.85% | [3] 2.6% | [4] -36.3% | [5] 12.3% | [6] 1.1%

Cc1sc2[nH]c(=O)oc(=O)c2c1C
inactive: [1] 44% | [2] -10.1% | [3] 36.2% | [4] 30.1% | [5] 10.5% | [6] 55.8%

N#C/C(=C\c1ccccc1)c1cccc(Br)c1
inactive: [1] 3.9% | [2] -6.1% | [3] 17.4% | [4] -22.9% | [5] 48.1% | [6] -1%

COc1cc(=O)n(-c2ccccc2)nc1C#N
inactive: [1] 2.25% | [2] -0.7% | [3] 1.35% | [4] -46.1% | [5] 8.85% | [6] -1.2%

CC1(CC2(c3ccccc3)NC(=O)NC2=O)NC(=O)NC1=O (stereo unspecified)
inactive: [1] -0.55% | [2] -19.6% | [3] 0.9% | [4] 10.6% | [5] 11.8% | [6] 5.65%

CC1(C)CS(=O)(=O)CC(C)(C)C(=O)C1=O
inactive: [1] -25.6% | [2] -19% | [3] -15% | [4] 5.45% | [5] -6% | [6] -3.4%

CCN(CC)c1ccc(N=C2C=C(C(=O)Nc3ccccc3OC)C(=O)c3ccccc32)c(C)c1
inactive: [1] -24.6% | [2] -28.6% | [3] -12.7% | [4] 5.25% | [5] -2.6% | [6] -16.5%

CCOC(=O)CCCN(c1sc(C)c(-c2ccccc2)c1C(=O)OCC)S(=O)(=O)c1ccc(C)cc1
inactive: [1] -16.6% | [2] -3.25% | [3] -14.6% | [4] -29.3% | [5] -3.75% | [6] 4.5%

O=C(O)CCCCl
inactive: [1] 12.3% | [2] -7.8% | [3] 16.2% | [4] 13.7% | [5] 12.7% | [6] 26%

O=C(O)/C=C(/C(=O)O)c1cccn1Cc1ccccc1
inactive: [1] 6.7% | [2] 14.2% | [3] 19.6% | [4] 17.4% | [5] 13.4% | [6] 16.4%

CCCC(Sc1nc(N)nc2nc[nH]c12)C(=O)O (stereo unspecified)
inactive: [1] -18.7% | [2] -10.2% | [3] -26.3% | [4] -24.3% | [5] -29% | [6] 4.9%

CC1OC(c2ccccc2)=CC(OCc2ccccc2)[C@H]1OCc1ccccc1 (stereo partly specified)
inactive: [1] -18.9% | [2] -23.6% | [3] -19% | [4] -50.8% | [5] -33% | [6] 2.95%

COc1cccc2cc(-c3c[nH]c4ccccc34)c(=O)oc12
inactive: [1] 1% | [2] 11.2% | [3] 11.2% | [4] 7% | [5] 1.65% | [6] 0.75%

CC(=O)N/N=C/c1cccc([N+](=O)[O-])c1
inactive: [1] -6.25% | [2] 5.15% | [3] -4.55% | [4] -35.8% | [5] -19.9% | [6] -7.9%

O=C(/C(=C\c1ccc(Cl)cc1)c1ccccc1)c1ccccc1
inactive: [1] -38% | [2] -29.5% | [3] 4.9% | [4] 5.95% | [5] -23.4% | [6] -16.1%

O=C(c1nc2ccc([N+](=O)[O-])cc2[nH]c1=O)C(O)c1ccc2c(c1)OCO2 (stereo unspecified)
inactive: [1] 32.4% | [2] -9.25% | [3] -11.1% | [4] 11.1% | [5] -1.25% | [6] 0.35%

Nc1ccc(/C=C/c2ccc(N)cc2)cc1
inactive: [1] 9.05% | [2] -0.95% | [3] -1.4% | [4] -1.25% | [5] 8.9% | [6] 5.05%

CN(C)C(=O)c1ccc([N+](=O)[O-])cc1
inactive: [1] 21.1% | [2] 6.4% | [3] 11.8% | [4] 12.1% | [5] -4.75% | [6] -23.4%

NCc1ccccc1[N+](=O)[O-]
inactive: [1] 11.4% | [2] 6.2% | [3] 3.5% | [4] -1.6% | [5] 3.5% | [6] 12%

CCCCCCCCCC(=O)N/N=C/c1c[nH]c2ccccc12
inactive: [1] 0.95% | [2] 28.4% | [3] 20.7% | [4] -8.75% | [5] 29.1% | [6] 21.9%

C=CC(=O)OCC(C)(C)COC(=O)C=C
inactive: [1] 3.3% | [2] -34.5% | [3] -16.7% | [4] 16.1% | [5] 19.8% | [6] -12.6%

Nc1ncnc2c1nnn2C1C=CC(CP(=O)(O)O)C1 (stereo unspecified)
inactive: [1] 2.65% | [2] 8.25% | [3] 12.9% | [4] 13.2% | [5] -4.5% | [6] 27.7%

O=C(O)c1cc(N2C(=O)c3ccc4c5ccc6c7c(ccc(c8ccc(c3c48)C2=O)c75)C(=O)N(c2ccc(O)c(C(=O)O)c2)C6=O)ccc1O
inactive: [1] -8.4% | [2] 10% | [3] 3.2% | [4] 34% | [5] 1.65% | [6] 26.3%

Cc1ccc2cccc(C)c2n1
inactive: [1] -14.9% | [2] -26.6% | [3] -45.3% | [4] -6.7% | [5] -29.6% | [6] -23.5%

CC(=O)/C=C\c1ccc(-c2ccccc2)cc1
inactive: [1] 2.65% | [2] -36.2% | [3] -3.6% | [4] -0.6% | [5] -18.9% | [6] -22.7%

COc1cc(OC)c(C(C)=O)cc1OC
inactive: [1] -9.2% | [2] -13.9% | [3] -3.15% | [4] -2.8% | [5] 6.3% | [6] 6.7%

CC(C)CCNCCC(C)C
inactive: [1] 35.7% | [2] 25.1% | [3] -2.85% | [4] -36.3% | [5] -14.9% | [6] 21.9%

O=C(/C=C/c1ccc(OCCSCCCCCCCCCCSCCOc2ccc(/C=C/C(=O)c3ccc(Cl)cc3)cc2)cc1)c1ccc(Cl)cc1
inactive: [1] -26.9% | [2] -25.1% | [3] -21.9% | [4] 13.7% | [5] -8.95% | [6] -29.9%

O=C(O)c1nc(-c2ccc(S(=O)(=O)O)cc2)[nH]c1C(=O)O
inactive: [1] -7.15% | [2] -0.25% | [3] 14% | [4] -24.8% | [5] -6.05% | [6] -3.6%

Cc1ccc2c(c1)CCC(=O)O2
inactive: [1] 11.4% | [2] 0% | [3] -1.75% | [4] -17.2% | [5] 10.4% | [6] 3.4%

CC(=O)OC1CCC2(C)C(=CCC3C4CCC(=O)NC4(C)CCC32)C1 (stereo unspecified)
inactive: [1] 43% | [2] -1.8% | [3] 52.7% | [4] -4.95% | [5] 8.4% | [6] 28.9%

Cc1ccccc1[B-]12OCC[N+]1(CNC(=O)c1ccccc1O)CCO2 (stereo unspecified)
inactive: [1] 26% | [2] -2.1% | [3] 3.5% | [4] 16.6% | [5] 1.35% | [6] 8.5%

CCOc1ccc(NC(=O)COc2ccc(Cl)cc2Cl)cc1
inactive: [1] 14.9% | [2] 22.3% | [3] 23.5% | [4] 18.4% | [5] 26.1% | [6] 14.9%
